Screening results: PubChem, several laboratories
This is a sample that favours compounds with a hit; in the whole collection about 3.6% have one here.
VHR inh abs: blocks human VHR1 dual specificity phosphatase; P51452; recombinant VHR phosphatase, pNPP absorbance; inhibition, % at 13.3 µM; hit rate 0.52% among 290,000; in the data active means inhibition above about 50%
Target sequence (P51452 whole entry, looked up): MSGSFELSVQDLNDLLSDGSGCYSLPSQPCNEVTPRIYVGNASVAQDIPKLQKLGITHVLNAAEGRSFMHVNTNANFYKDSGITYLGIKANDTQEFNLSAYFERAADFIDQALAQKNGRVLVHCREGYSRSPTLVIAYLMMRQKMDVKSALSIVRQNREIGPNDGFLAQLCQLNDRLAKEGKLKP
FBA Mtb inh: inhibits M. tuberculosis FBA enzyme | P9WQA3 | purified M. tuberculosis FBA, fluorescence read-out | inhibition, % at 1 µM | hit rate 2.3% among 360,000; in the data active means inhibition above about 27%;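 further: 0% = vehicle and 100% = reference inhibitor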
Target sequence (P9WQA3 whole entry, looked up): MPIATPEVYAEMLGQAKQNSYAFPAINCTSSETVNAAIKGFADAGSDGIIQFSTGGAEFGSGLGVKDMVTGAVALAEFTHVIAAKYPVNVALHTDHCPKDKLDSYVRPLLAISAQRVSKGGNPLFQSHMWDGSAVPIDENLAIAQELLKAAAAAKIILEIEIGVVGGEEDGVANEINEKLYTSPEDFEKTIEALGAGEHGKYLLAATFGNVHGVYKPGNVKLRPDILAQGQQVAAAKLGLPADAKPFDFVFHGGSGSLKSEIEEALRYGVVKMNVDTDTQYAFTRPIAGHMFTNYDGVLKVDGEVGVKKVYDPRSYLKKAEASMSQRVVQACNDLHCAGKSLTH
Mtb hypoxia rep: Mtb hypoxia fluorescent reporter inhibition. fluorescence inhibition, % (concentration not given with the values). hit rate 0.1% among 300,000. M. tuberculosis hypoxia-regulated fluorescent reporter, fluorescence; in the data active means fluorescence inhibition mostly above about 23%, no sharp cut-off; inactive means mostly below about 17%
GDH-TPI counter-1: inhibits GDH-TPI coupling enzymes, artifact for Mtb FBA screen; GDH-TPI coupled enzyme counterscreen, NADH absorbance; inhibition, % at 4.8 µM; hit rate 1.2% among 360,000; AID 588335; in the data active means inhibition above about 30%;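 further: 0% = DMSO wells and 100% = wells lacking the enzyme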
Mtb betalactam: beta-lactam sensitization of Mtb H37Rv | M. tuberculosis H37Rv growth with meropenem, percent inhibition | inhibition, % at 25 µM | hit rate 0.27% among 330,000 | AID 434955;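 further: growth measured after seven days incubation then overnight dye step; 0% = bacteria only wells and 100% = bacteria with antibiotic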
Mtb FBA inh conf: confirmation of M. tuberculosis fructose-bisphosphate aldolase inhibitors. shares compounds with FBA Mtb inh. AID 651616. inhibition, % at 1 µM. hit rate 78% among 5,600. purified M. tuberculosis FBA, fluorescence read-out; in the data active means inhibition above about 27%;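 further: 0% = vehicle wells and 100% = reference inhibitor wells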
GDH-TPI counter-2: GDH-TPI inhibition counter-screen for FBA inhibitors; shares compounds with FBA Mtb inh; GDH-TPI coupled enzyme counterscreen, fluorescence; inhibition, % at 1 µM; hit rate 81% among 5,600; in the data active means inhibition above about 10%
GDH-TPI dose: inhibits GDH-TPI coupling enzymes in dose response | IC50, µM | hit rate 79% among 170 | GDH-TPI coupled enzyme assay, fluorescence, artifact counterscreen | shares compounds with FBA Mtb inh
Active calls of the source: *; ? = inconclusive; · = not tested or not shown; + = active, no number. Unless noted, how the calls were made is not given here.

SMILES	VHR inh abs	FBA Mtb inh	Mtb hypoxia rep	GDH-TPI counter-1	Mtb betalactam	Mtb FBA inh conf	GDH-TPI counter-2	others
COc1ccc(-c2c(C#Cc3ccc(N(C)C)cc3)c3ccccc3n2C)cc1	·	4	·	25	49	·	·
Cc1cc(C)cc(-n2c(C)cc(C=NNC(=O)CSc3ncccn3)c2C)c1	·	·	5	·	·	·	·
O=C(c1cc(-c2ccco2)nc2ccccc12)N1CCN(Cc2ccccc2)CC1	·	50*	1	0	1	138*	148*
Cc1cc[n+](-c2[nH]c(=O)sc2C=NNC([S-])=Nc2ccccc2)cc1C	·	·	17	·	·	·	·
CCOc1ccc(Cl)cc1C=NNC(=O)CNC(=O)c1ccccc1	·	·	-4	·	·	·	·
CCNc1ccccc1C(=O)O	-1	78*	·	3	-2	-5	-7
CCOc1ccc(C=NNC(=S)Nc2c(C)cccc2C)cc1	·	·	0	·	·	·	·
COc1cc2c(c(OC)c1OC)-c1ccc(C(=O)O)cc1C(NC(C)=O)CC2 (stereo not given)	·	·	1	·	·	·	·
O=C(NC(Cc1ccccc1)C(=O)OCc1ccccc1)c1nc[nH]c1C(=O)NC(Cc1ccccc1)C(=O)OCc1ccccc1 (stereo not given)	·	·	7	·	·	·	·
COc1ccc2c(c1)OCC1C2N2C(=O)CN(Cc3ccccc3)C(=O)[C@@]2(C)C1c1ccccc1 (stereo not given in full)	·	·	-3	·	·	·	·
NC(=O)c1ccccc1N/C=C1\CCCCC1=O	18	28*	16	3	-4	91*	73*
CC(=NNC(=O)C1CC1)c1ccc(C(C)(C)C)cc1	·	·	8	·	·	·	·
OC[C@@H]1[C@@H](c2ccc(F)cc2)C(c2ccccc2)=NN1c1ccccc1	·	29*	·	7	·	48*	45*
COc1cc(C=NNC(=O)c2cc(C3CC3)[nH]n2)ccc1O	·	·	1	·	·	·	·
Cc1cccc(C=Nc2ccccc2C(N)=O)c1	41	36*	6	2	-4	140*	101*
Cc1cc(N2CCOCC2)nc2ccc(NC(=O)CCC(=O)N3CCN(c4ccc(F)cc4)CC3)cc12	28	63*	0	14	3	84*	52*
Cc1ccccc1-c1nc2ccccc2[nH]1	-5	6	16	9	17	·	·
CN(C(=O)C1CCCO1)c1nnc(-c2ccccn2)s1 (stereo not given)	12	68*	·	10	-7	160*	146*
Cc1nc2ccccn2c1-c1nnco1	32	36*	·	3	4	5	-4
Cc1ccc(N2CCN(N=Cc3ccncc3)CC2)cc1	·	·	5	·	·	·	·
CCOC(=O)C(C)Oc1cc(C)cc2oc(=O)c3c(c12)CCCC3 (stereo not given)	23	75*	1	13	8	65*	62*
COc1ccc2cc3cc(C(=O)N4CCCC(C)C4)oc3nc2c1 (stereo not given)	-2	14	17	18	3	·	·
CCCCCCOc1ccc(N2C(=O)CC(S/C(N)=N/N=C(C)c3cccs3)C2=O)cc1 (stereo not given)	·	·	10	·	·	·	·
Cc1ccc2c(C)cc[n+](CCCS(=O)(=O)[O-])c2c1	-7	43*	6	13	-4	13	5	GDH-TPI dose=>10
COc1ccc(S(=O)(=O)N(CCCN2CCCC2=O)Cc2cc3c(C)cc(C)cc3[nH]c2=O)cc1	-27	33*	·	29	·	13	8	GDH-TPI dose=>10
SMILES	VHR inh abs	FBA Mtb inh	Mtb hypoxia rep	GDH-TPI counter-1	Mtb betalactam	Mtb FBA inh conf	GDH-TPI counter-2	others
COc1cc(C=NNc2cccc(C)c2)cc(Br)c1O	·	·	-2	·	·	·	·
COc1ccc2cc(CCNC(=O)c3ccc(S(=O)(=O)N4CCOCC4)cc3)c(=O)[nH]c2c1	-2	79*	-7	15	10	105*	85*
O=C(Nc1ccc(N2CCOCC2)cc1)C1CCN(S(=O)(=O)c2ccccc2F)CC1	38	37*	-3	3	-10	26	19*
O=C(c1ccc2nc3ccccc3c(=O)n2c1)N1CCN(Cc2ccc3c(c2)OCO3)CC1	24	69*	6	4	15	-4	-10
O=C(NNC(=O)C1C2C=CC(C2)C1C(=O)O)c1cc(Cl)ccc1O (stereo not given)	13	65*	-12	7	4	59*	55*
Cc1ccc(-c2nc3ncccc3o2)cc1NC(=S)NC(=O)c1ccco1	14	2	-3	0	3	·	·
CCn1cc(C(=O)O)c(=O)c2cc(F)c(N3CCN(S(=O)(=O)c4ccc(NC(C)=O)cc4)CC3)cc21	10	50*	·	12	90	-4	-3
Nc1cc(Cl)ccc1C(=O)OCC(=O)NC(=O)NCc1ccccc1	-4	30*	1	4	-1	63*	49*
C=C(C)COc1ccc2c(CC)cc(=O)oc2c1	2	40*	9	1	-3	85*	69*
COc1cc2nc(N3CCNCC3)nc(N)c2cc1OC	-5	56*	9	4	-13	8	-3
c1nc2sc3c(c2c2nnnn12)CCC3	26	36*	4	2	-4	10	3
O=[N+]([O-])c1cc(Cl)cc(C=NNC(=S)Nc2cc(S(=O)(=O)N3CCOCC3)ccc2Cl)c1O	·	·	9	·	·	·	·
O=C(Cc1cccc2ccccc12)NN=C1CCCc2ccccc21	·	·	8	·	·	·	·
CC(=NN1CCN(c2ccccc2)CC1)c1ccccc1O	·	·	9	·	·	·	·
CC(=O)Nc1cc2c(ccc3ccccc32)oc1=O	12	105*	-2	11	-8	69*	63*
CCC(C)C(C(=O)NCCCCCCCCCCC(=O)N1CCNCC1)n1cc(CCCCN=C(N)N)nn1 (stereo not given)	·	·	-3	·	·	·	·
Cc1ccc2[nH]c(-c3cccc(N)c3)cc2c1	15	43*	7	9	11	152*	128*
CCCCN(CC)C(=O)c1cc2cc3ccc(OC)cc3nc2o1	36	41*	24	34*	77	98*	78*
Cc1cc(S(N)(=O)=O)c(N)c(S(N)(=O)=O)c1	38	29*	9	8	-4	+	+
COCCCNC(=O)CCc1c(C)nc2c(c(C)nn2-c2ccc(C)cc2)c1C	10	56*	3	7	1	71*	77*
O=C(Nc1ccccc1)C1CCN(S(=O)(=O)c2cccs2)CC1	·	8	0	5	-5	·	·
CC(C)CC(c1nnnn1C(C)C)N1CCN(c2cccc(Cl)c2)CC1 (stereo not given)	18	42*	·	-5	-7	+	+
CC(C)(C)OC(=O)C(Cc1ccccc1)NC(=O)c1nc[nH]c1C(=O)N1CCc2ccccc2C1 (stereo not given)	·	·	5	·	·	·	·
O=C(NN=Cc1ccc(-c2ccc([N+](=O)[O-])cc2)o1)C1COc2ccccc2O1 (stereo not given)	·	·	7	·	·	·	·
CC1CN(C(C)CO)C(=O)c2cccc(NC(=O)Nc3ccc4c(c3)OCO4)c2OC1CN(C)S(=O)(=O)c1cccs1 (stereo not given)	·	·	10	·	·	·	·
